Screening results from PubChem.
In the library only some 9.3% were active in any assay of this set; here they are far more common.
M1 ag = agonists of M1 muscarinic receptor; B-score at 10 µM; 64,000 compounds, 3% hits; CHO-M1 cells, Fluo-4 calcium fluorescence, agonist mode; hits give high values;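 active = fluorescence rise, raw or as B-score row- and column-corrected plate score, outside the 99.7% band of its plate's samples, either direction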
NADH coupling = blocks coupling enzymes of NAD/NADH assays; coupled PK/LDH NADH assays, four targets; IC50, µM (doses to about 10 µM), for the others: top-dose inhibition; 65,000 compounds, 0.02% hits;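 active = single-dose screening hits from any of four coupled enzyme assays that gave an IC50 when retested across doses; inconclusive = no clear call, values can overlap the other calls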;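 also: the DPM-DC format reads NADH fluorescence rather than 340 nm absorbance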
mHtt clearance = mutant huntingtin protein clearance | HeLa Exon1htt(103Q)mCFP, aggregate imaging; zero = plate's median compound well | inhibition, % at 1.5 µM | 47,000 compounds, 0.42% hits;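 active = inhibition of aggregate fluorescence above about 70%, also judged a hit by eye on the cell image, limit read from the data, passing the limit was not always enough; inconclusive = no rule stated for this call; inactive = not judged a hit on image review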;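 also: cells exposed to compound for three days before fixation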
M1 antag = blocks the rat M1 muscarinic receptor response to acetylcholine; P08482; CHO-M1 cells, Fluo-4 calcium, ACh EC80 antagonist mode; hits give low values; B-score at 10 µM; 64,000 compounds, 3.4% hits;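 active = calcium fluorescence response, raw or row-and-column corrected B-score, differing from the plate sample mean either way at a set confidence level, mostly lower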
Target sequence (P08482 whole entry, looked up): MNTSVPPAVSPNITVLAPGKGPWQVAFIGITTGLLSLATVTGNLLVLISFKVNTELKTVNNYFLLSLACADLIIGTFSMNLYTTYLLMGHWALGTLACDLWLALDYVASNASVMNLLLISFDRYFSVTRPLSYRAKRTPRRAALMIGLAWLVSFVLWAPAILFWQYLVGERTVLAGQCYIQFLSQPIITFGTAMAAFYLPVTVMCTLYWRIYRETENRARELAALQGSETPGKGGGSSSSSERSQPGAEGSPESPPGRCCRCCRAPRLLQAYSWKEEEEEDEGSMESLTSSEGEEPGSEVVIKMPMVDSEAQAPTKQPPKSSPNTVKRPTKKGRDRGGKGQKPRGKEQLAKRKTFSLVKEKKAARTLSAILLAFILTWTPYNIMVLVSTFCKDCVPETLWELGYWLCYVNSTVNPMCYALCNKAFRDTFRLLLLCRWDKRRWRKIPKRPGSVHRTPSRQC
A340 absorber = absorbance at 340 nm | fold change at 10 µM | AID 708 | compound absorbance at 340 nm, fold over control | 65,000 tested, under 10 active;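 active = at 10 µM dose, initial 340 nm absorbance at least 2 fold that of control wells; inactive = change under 2 fold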;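 also: initial absorbance extrapolated from kinetic A340 decline of NADH oxidation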
Fluor 339 460 = intrinsic fluorescence of library compounds, ex339/em460 – biochemical, MLSMR library, data from DPM-DC assay, artefact control, profiling panel | compound autofluorescence, ex339/em460 nm, NADH buffer; hits give high values; 1 = no-compound wells, NADH background | fluorescence fold increase at 10 µM | 65,000 compounds, 5.5% hits;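 active = at 10 µM, mean starting fluorescence two-fold or more over control wells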;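 also: signal is the first read of a kinetic run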
M1 ag confirm = rat M1 muscarinic agonism, confirmation | shares compounds with M1 ag | CHO-M1 cells, Fluo-4 calcium fluorescence, agonist mode; actives lie on both sides | fluorescence change (max-min) at 10 µM | 1,700 compounds, 19% hits;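 active = fluorescence change differs from the solvent-only DMSO control mean at a set confidence level in both duplicate runs; inconclusive = differs from solvent-only control mean in just one of two runs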;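 also: an EC20 dose of acetylcholine follows compound addition during the same imaging run; raw fluorescence intensity difference in instrument units with no normalization to controls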
M4 agonist ctr = activates rat M4 receptor in counter-screen for M1 agonists | AID 1741 | shares compounds with M1 ag | fluorescence change (max-min) at 10 µM | 1,700 compounds, 9% hits | CHO M4/Gqi5 cells, Fluo-4 calcium fluorescence, agonist mode; actives lie on both sides;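 active = fluorescence change differing from the plate's solvent-only control wells at 99.7% confidence in both duplicates, whether higher or lower; inconclusive = differs from solvent controls in only one of two duplicates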
* = called active by the depositor; u = inconclusive; x = no result shown.

SMILES	M1 ag	NADH coupling	mHtt clearance	M1 antag	A340 absorber	Fluor 339 460	M1 ag confirm	M4 agonist ctr
CC(C)N1CC=C2C(C#N)=C(N)C(C#N)(C#N)C(c3ccccc3)C2C1 (configuration not stated)	225*	11.0%	x	-0.296	1.04	1.99	427*	400*
O=C1c2ccccc2N2C(=O)c3ccccc3C2N1Cc1ccco1 (configuration not stated)	5.3*	3.0%	u	-0.777	1.02	1.12	0.653	-27.8
C=CCN1C(c2ccc(OCC)cc2)=CS/C1=C(\C#N)c1nnc2n1CCCCC2	6.64*	8.0%	x	-0.605	1.15	1.07	-3.65	-23.7
COc1cc([C@@H]2[C@H]3CNCC=C3C(C#N)=C(N)C2(C#N)C#N)ccc1OC(C)C	1.21	11.0%	x	-0.231	1.06	1.28	x	x
CCOC(=O)N1CCC(Nc2nc3ccccc3nc2NS(=O)(=O)c2ccc(Cl)cc2)CC1	1.63	5.0%	36.3	-0.000373	1.21	1.32	x	x
CC(=O)Nc1nn(C)c2nc3cc(C)ccc3cc12	0.121	9.0%	-8.6	-0.0433	1.07	1.99	x	x
CCOC(=O)c1c(NC(=O)C2c3ccccc3Oc3ccccc32)sc(C(=O)N(CC)CC)c1C	x	x	-69.4	x	x	x	x	x
O=C(NCc1ccco1)C(c1cccs1)N(C(=O)C1COc2ccccc2O1)c1cccc(O)c1 (configuration not stated)	2.18	2.0%	13.1	-1.56	1.01	1.08	x	x
COc1cccc(-c2nnc(NC(=O)Cc3cccs3)s2)c1	-0.963	1.0%	58.2	-0.121	1.01	1.1	x	x
Cc1nn(-c2nc3ccccc3s2)c(C)c1Oc1ccccc1O	0.498	4.0%	x	0.0112	1.01	1.06	x	x
CN1CC=C2C(C#N)=C(N)C(C#N)(C#N)C(Cc3ccccc3)C2C1 (configuration not stated)	29.6*	3.0%	-129.1	-0.697	0.99	1.37	98.4*	63
Cc1nc(NC(C)c2ccccc2)c2oc3ccccc3c2n1 (configuration not stated)	3.32*	10.0%	-22.4	-0.253	1.04	1.11	-22.5	-20.3
CCCCCCNC(=O)C(C#N)c1nc2ccccc2nc1N1CCOCC1 (configuration not stated)	156*	8.0%	-38.5	0.628	1.03	1.62	179*	1619*
CCN1CCN(C(=O)c2ccc3c(=O)n(C4CCCC4)c(=S)[nH]c3c2)CC1	1.42*	3.0%	-4.0	-0.416	1.03	1.02	-1	-26.6
CCCN(S(=O)(=O)c1ccc(OCC)cc1)S(=O)(=O)c1cccs1	2.13*	1.0%	x	-0.0935	0.99	1.13	u	-37
Cc1cc2cc(CCNC(=O)c3ccc(Br)o3)c(=O)[nH]c2cc1C	3.67*	8.0%	x	-1.14	1.06	1.47	-14.7	-25.7
CC(=O)c1sc(NC(=O)C2(F)C(F)(F)C(F)(F)C(F)(F)C(F)(F)C2(F)F)nc1C	9.24*	9.0%	x	0.12	1.16	1.04	31.7	u
O=C(NCc1nnc(SCC(=O)N2CCCC2)o1)c1ccccc1F	-0.498	4.0%	x	-1.12	1.06	1.12	x	x
COc1ccc(-c2cn3c(C)c(C(=O)NCCN4CCOCC4)sc3n2)cc1	-2.04	7.0%	x	-0.973	1.01	1.05	x	x
COCc1cc(C)nc2sc(C(=O)N3CCCC3)c(N)c12	-0.335	4.0%	-7.3	0.962	1.05	1.12	x	x
CCN(CC)P1(=O)OC(c2cc(OC)c(OC)c(OC)c2)=Nc2c1c(C)nn2-c1ccccc1 (configuration not stated)	4.42*	4.0%	x	0.433	1.15	1.07	6.98	-33.1
COC(=O)c1ccccc1NC(=O)C1CCCN(S(=O)(=O)c2ccc(F)cc2)C1 (configuration not stated)	5.51*	3.0%	x	2.07	1.01	1.05	5.81	-3.64
COc1ccc(C2C(C#N)=C(N)OC(C(C)(C)C)=C2C#N)cc1OC (configuration not stated)	0.367	6.0%	x	-0.407	1.01	1.12	x	x
Cc1ccc2[nH]c3c(=O)n(CCC4=CCCCC4)cnc3c2c1	x	x	-12.4	x	x	x	x	x
CCOC(=O)c1c(CN2CCN(C)CC2)oc2ccc(O)cc12	0.076	6.0%	20.0	-1.04	0.98	1.09	x	x
SMILES	M1 ag	NADH coupling	mHtt clearance	M1 antag	A340 absorber	Fluor 339 460	M1 ag confirm	M4 agonist ctr
Cc1ccc(N(CC(=O)N2CCN(C3CCCCC3)CC2)S(=O)(=O)c2cccnc2)cc1	0.789	4.0%	x	-0.549	1.02	1.01	x	x
COc1ccc(CCn2c(-c3ccco3)nc3nc4ccccc4nc32)cc1	3.51*	3.0%	u	-0.00813	1.02	1.35	-7.12	-11.8
O=C(Nc1cccc(-c2nc3cccnc3s2)c1)c1ccco1	5.98*	6.0%	x	-1.46	1.04	1.24	u	-50.1
CCCn1c(=N)n(CCOCCOCCn2c(=N)n(CCC)c3ccccc32)c2ccccc21	x	x	22.3	x	x	x	x	x
CC(C)NC(=O)c1cc2c(-c3ccc(Cl)cc3)nn(C)c2s1	-0.951	9.0%	x	-2.45	1.09	1.62	x	x
Cc1ccc2[nH]c(=O)c(CN(CCCN3CCOCC3)C(=O)Nc3cccc(Cl)c3)cc2c1	1.08	2.0%	x	0.00856	1.01	1.17	x	x
COCC(C)n1c(C)cc(C(=O)CSc2nc3ccccc3c(=O)[nH]2)c1C (configuration not stated)	2.79*	2.0%	x	0.738	1.02	1.06	-15.1	-20.5
Cc1oc2c(O)c(O)ccc2c(=O)c1-c1ccccc1	0.441	13.0%	x	0.971	1.04	0.98	x	x
CCCn1c(=S)[nH]c2cc(C(=O)N3CCCC(C(=O)OCC)C3)ccc2c1=O (configuration not stated)	3.25*	7.0%	9.0	-1.83	1.03	1.1	-16	u
CCCCn1c(SCc2cc(=O)n3ccsc3n2)nc2cc(C(=O)OC)ccc2c1=O	-0.453	12.0%	x	-1.06	1.05	1.22	x	x
Cc1ccc(-c2nc3cc(N)ccc3o2)cc1	2.41*	3.0%	x	0.677	1.08	1.98	-10.5	-14.5
Cc1nc(Cl)c(C(=O)NC(=O)Nc2cccc(C(F)(F)F)c2)c(C)c1[N+](=O)[O-]	x	x	-67.2	x	x	x	x	x
O=C(O)c1ccc(NS(=O)(=O)c2cc(Cl)ccc2Cl)cc1O	2.48	7.0%	-41.6	0.505	1.05	1.07	x	x
CCCCC(=O)Nc1ccc2oc(-c3ccncc3)nc2c1	2.51*	4.0%	38.7	0.0979	1.05	3.7*	u	-48.9
CCOC(=O)c1sc(NC(=O)c2c(C)noc2C)c(C(=O)OCC)c1C	0.423	4.0%	-2.0	0.531	1.05	1.24	x	x
O/N=C1\CCc2cc(Cl)ccc21	5.48*	6.0%	11.3	-0.154	1.01	1.05	4.87	-7.32
COc1ccc2cc(CN(CC3CCCO3)S(=O)(=O)c3ccccc3)c(=O)[nH]c2c1 (configuration not stated)	x	x	44.3	x	x	x	x	x
